Screens from PubChem BioAssay.
Only some compounds are listed: those with a hit (about 1.8% of all), similar ones and a draw of the others.
MBD2 inh – inhibitors of MBD2 binding to methylated DNA, primary screen, biochemical, TR-FRET, DNA-binding domain, human. inhibition, % at 4.4 µM. hit rate 0.31% among 370,000. Methyl-CpG-binding domain protein 2 (Homo sapiens), Q9UBB5. MBD2 binding to methylated oligonucleotide. AID 686964, 2013; in the data active means inhibition above about 13%
UBC13 inh – UBC13 polyubiquitin chain formation inhibitors, primary screen, biochemical, TR-FRET, uHTS; inhibition, % at 20 µM; Ubiquitin-conjugating enzyme E2 N (Homo sapiens), P61088; AID 485273, 2010; hit rate 0.47% among 330,000; in the data active means inhibition above about 45%, passing the limit was not always enough
UHRF1 MBD2 ctr – UHRF1 methylated DNA binding inhibitors, primary screen, counter-screen for MBD2 inhibitor project, biochemical, TR-FRET, human UHRF1, single concentration; inhibition, % at 4.4 µM; E3 ubiquitin-protein ligase UHRF1 (Homo sapiens), Q96T88; UHRF1 binding to methylated oligo; hit rate 0.75% among 370,000;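 further: UHRF1 SRA domain binding a hemimethylated CpG hairpin DNA probe; 0% = median of test compound wells and 100% = reference inhibitor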
Neddylation inh – inhibitors of cullin neddylation, primary screen, biochemical, TR-FRET, uHTS, NAE and Ubc12; hit rate 0.58% among 360,000; AID 651699, 2012; NEDD8-conjugating enzyme Ubc12 (Homo sapiens) + NEDD8-activating enzyme E1 regulatory …; calls only at 25 µM; in the data active means inhibition above about 36%
UHRF1 DNA bind – UHRF1 methylated DNA binding inhibitors, counter-screen for MBD2 inhibitor project, biochemical, TR-FRET, human UHRF1; shares compounds with MBD2 inh; UHRF1 binding to methylated oligonucleotide; inhibition, % at 4.4 µM; hit rate 25% among 1,000; AID 720530, 2013;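 further: UHRF1 SRA domain binding a labeled hemimethylated CpG hairpin DNA; 0% = vehicle only and 100% = reference inhibitor with vehicle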
MBD2 DBD conf – inhibitors of MBD2 binding to methylated DNA, confirmation, biochemical, TR-FRET, DNA-binding domain, human | shares compounds with MBD2 inh | TR-FRET MBD2-DBD binding to methylated oligonucleotide | inhibition, % at 4.4 µM | hit rate 26% among 1,000 | AID 720531, 2013; in the data active means inhibition above about 14%
* hit, by the source's call; i = inactive; · = no result shown. Unless noted, no stated cut-off is given here; in the data, active means inhibition above about 21%; inactive means the rest.

SMILES	MBD2 inh	UBC13 inh	UHRF1 MBD2 ctr	Neddylation inh	UHRF1 DNA bind	MBD2 DBD conf
O=C(CN1C(=O)/C(=C/c2ccco2)SC1=S)Nc1ccc(C(=O)O)c(O)c1	20*	-8	79*	i	26*	7
O=C(O)c1ccccc1-c1ccc(C=c2sc3nc4cc(Br)cnc4n3c2=O)o1	55*	·	95*	i	72*	63*
COc1ccccc1CNC(=O)C1CCN(S(=O)(=O)c2ccc3c(c2)CC(C)N3C(C)=O)CC1 (centres undefined)	-6	-2	0	i	·	·
NC(=S)NN=Cc1ccc(-c2ccc(S(=O)(=O)Nc3ncccn3)cc2)o1	15*	-9	47*	i	29*	9
O=S(=O)(NCc1ccco1)c1cccc(S(=O)(=O)N2CCCCC2)c1	-2	2	-1	i	·	·
O=C(CNC(=S)N(CCCN1CCOCC1)Cc1cccs1)NC1CCCCC1	-4	19	1	i	·	·
Cc1ccccc1-c1nc2ccccc2c(=O)n1/N=C/c1ccc([N+](=O)[O-])cc1	15*	-10	1	i	-1	1
CC(C)NC1(C(N)=O)CCNCC1	-1	·	1	i	·	·
Cc1cccc(NC(=O)CN2C(=O)N/C(=C/c3ccc(C)s3)C2=O)c1	0	-8	3	i	·	·
CCCc1nc2ccc(C)cn2c1Cc1ccsc1	16*	·	22*	i	10	7
Cc1ccc(C(=O)Nc2nccc(C)n2)cc1	-4	0	-3	i	·	·
CCOC(=O)c1c(NC(=O)C2CCCCC2)sc2c1CCN(C(C)C)C2	16*	22	2	i	5	5
CC(C)C[C@H]1CNC(=O)C(=O)N1C[C@@H]1CCCN1C[C@H](Cc1ccccc1)N1C[C@H](CC(C)C)N(CCc2ccccc2)C(=O)C1=O	7	·	4	i	·	·
O=[N+]([O-])c1ccc(Nc2ccccc2)c2nonc12	-24	i	-28	i	·	·
Cn1c(=O)c2c(SCC(=O)NCCc3ccccc3)nc(C3CC3)nc2n(C)c1=O	·	3	·	·	·	·
CCc1ccc(NC(=O)NNC(=O)c2ccc3ccccc3c2O)cc1	-1	9	0	·	·	·
CSc1nc2ccccc2n1Cc1cccc([N+](=O)[O-])c1	16*	7	-2	i	6	0
O=C(Nc1ccc(-c2nc3ccccc3[nH]2)cc1)c1ccc2c(c1)OCO2	14*	7	6	·	9	10
CS(=O)(=O)Nc1cccc(NC(=O)c2ccc(-n3ccnc3)c3ccoc23)c1	14*	·	18	i	13	13
CC1(C(=O)Nc2ccc3c(c2)OCO3)CCN1C(=O)CCC1CCCC1 (centres undefined)	20*	·	0	i	2	2
COc1cc(/C=C(\C#N)C(=O)NCC2CCCO2)c([N+](=O)[O-])cc1OC (centres undefined)	14*	-3	21*	i	7	2
COc1ccc2c(CC(=O)N3CCN(S(=O)(=O)c4ccc(F)cc4)CC3)coc2c1	73*	-25	7	i	12	6
Cc1cc(C)c2c(=N)c3ccccc3n(CCCCCCCCn3c4ccccc4c(=N)c4c(C)cc(C)nc43)c2n1	28*	·	41*	i	·	·
C[C@H]1[C@@H](OC(=O)Nc2ccc(Cl)cc2)CC[C@@]23CCCN2C(=O)CCC[C@@H]13	1	·	0	·	·	·
COc1ccc(NC(=O)[C@@H]2CC=C[C@@H]3CCN(C4CCCCC4)C(=O)[C@@H]32)cc1	64*	-5	-2	i	7	1
SMILES	MBD2 inh	UBC13 inh	UHRF1 MBD2 ctr	Neddylation inh	UHRF1 DNA bind	MBD2 DBD conf
CCOc1ccc(NC(=O)CN2CCCC2c2cccs2)cc1S(=O)(=O)N1CCCC1 (centres undefined)	42*	5	-1	i	7	2
NC(=O)C1=C(N)c2ccccc2C1c1ccccc1 (centres undefined)	32*	·	1	·	2	1
Cc1cc(C)c(OCC(=O)OCC(=O)NNC(=O)c2ccccc2F)c(C)c1	22*	2	3	i	5	2
Cc1ccc(S(=O)(=O)N2CCOCC2)cc1NC(=O)COC(=O)c1cc(=O)[nH]c2ccccc12	-4	-4	0	i	·	·
Cn1c(=O)c2c(nc(SCC(=O)NCc3ccc4c(c3)OCO4)n2Cc2ccc(F)cc2)n(C)c1=O	4	-3	0	i	·	·
COc1ccc(C(=O)c2c[nH]c(C(=O)NCCCn3ccnc3)c2)cc1	0	-1	2	i	·	·
Cc1oc(-c2ccc(F)cc2)cc1-c1nn2c(-c3ccoc3C)nnc2s1	14*	0	40*	i	·	·
CCOC(=O)/C(C#N)=C/c1c(Oc2cccc(C)c2)nc2c(C)cccn2c1=O	-4	-10	2	·	·	·
c1ccc(SC23CC4CC(CC(C4)C2)C3)nc1	13*	·	1	i	8	3
CCn1nc(C(=O)Nc2nc(-c3ccccn3)cs2)c2ccccc2c1=O	27*	-1	-3	i	-3	4
CSc1nsc(SCC(=O)Nc2ccc(C(N)=O)cc2)n1	23*	-2	0	i	6	2
CCOc1ccc(/C(C)=N/N2C(=O)C(CC(=O)Nc3ccc(OC)cc3[N+](=O)[O-])SC2=Nc2cccc(C)c2C)cc1 (centres undefined)	0	-12	-5	i	·	·
OCC1(Cc2ccc(F)cc2)CCCN(CCc2ccccc2)C1 (centres undefined)	-6	-1	1	i	·	·
COCCNC(=O)/C(C#N)=C/c1c(N2CCN(c3ccccc3)CC2)nc2ccccn2c1=O	1	1	-3	·	·	·
Cc1cc(Br)ccc1NC(=O)CNC(=O)c1cnn(C)c1	18*	3	1	i	7	2
Cc1ccc(C)n1/N=C1/NC(=O)CS1	39*	-4	76*	i	48*	17*
COc1cc(-c2nccc3cc4c(cc23)OCO4)cc(OC)c1OC	-5	·	1	i	·	·
Cc1nn2c(-c3ccc(S(=O)(=O)N4CCN(CCO)CC4)o3)nnc2c2ccccc12	16*	-5	13	·	3	5
Cc1ccc(NC(=S)N(CCCN2CCN(C)CC2)Cc2cccs2)cc1	16*	-6	25*	i	9	3
COc1nn(CC(=O)N2N=C(C)CC2(O)C(F)F)cc1[N+](=O)[O-] (centres undefined)	0	-7	1	i	·	·
CC1=NN(c2cccc(C(=O)O)c2)C(=O)/C1=C\C=C\c1ccco1	70*	-78	94*	i	94*	56*
COc1cccc(NC(=O)C2CCCN2C(=O)Nc2ccccc2)c1 (centres undefined)	0	5	-2	i	·	·
